High-throughput results: PubChem BioAssay, National Center for Advancing Translational Sciences (NCATS)
Compounds with a hit are over-represented: about 2.1% of the library has one in this group of screens.
FUS suppressor: rescues growth of FUS-expressing yeast; S. cerevisiae FUS-expressing, growth rescue, OD600, 24 h; Potency, µM (highest dose often 76.6 µM), hits mostly activators; 0.24% of 390,000 active; AID 1347120;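 further: plate controls were DMSO vehicle for no effect and reference control for full effect; nearly all actives have a fitted effect of over 55% in size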
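Yeast expressing FUS under galactose induction, OD 0.005 in 2% galactose medium; compounds in a dilution series, 24 h at 30C. Growth rescue by absorbance at 600 nm; CP55940 positive control, DMSO negative.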
aSyn yeast inh: alpha-synuclein toxicity inhibition in yeast | Potency, µM (titrated, usually from 46.1 µM), for the others: top-dose growth rescue (activation), most hits filed as activators | 0.14% of 370,000 active | AID 652106 | Yeast expressing alpha-synuclein, growth rescue, BacTiter-Glo, 24 h; further: % of control where 0% means no effect; nearly all actives have a fitted effect of over 65% in size
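Galactose-induced alpha-syn yeast (OD600=0.02, raffinose-pregrown) + pinned cpd, 24 hr, 30 deg C; growth by BacTiter-Glo luminescence. Growth restoration scores as activation.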
TDP-43 yeast inh: TDP-43 toxicity inhibition in yeast; TDP-43 expressing yeast growth rescue, BacTiter-Glo, 24 h; Potency, µM (titrated, usually from 46.1 µM), for the others: at the top dose growth rescue (activation), hits mostly activators; 1.8% of 410,000 active; AID 652104; further: % of control where 0% means no effect; nearly all actives have a fitted effect of over 50% in size
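Yeast expressing TDP-43 (pregrown in raffinose, seeded at OD600=0.02 in galactose medium) exposed to compounds 24 hr at 30 deg C. Growth read by BacTiter-Glo luminescence; rescue of toxicity appears as increased signal.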
Abeta rescue: compounds reversing amyloid beta toxicity in yeast | yeast expressing A-beta42, growth rescue, OD600, 48 h; response scale: 0% DMSO, 100% iron-clioquinol control | Potency, µM (highest dose often 46.1 µM), actives largely listed as activators | 0.063% of 410,000 active | AID 1347071; further: nearly all actives have a fitted effect of over 55% in size
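Growth rescue measured by 600 nm absorbance after 48 h yeast culture at 30 C with compound. Values normalized between DMSO and an equimolar ferric chloride plus clioquinol control.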
Starred values were filed as active, the others as inactive; i = inactive; ? = inconclusive; nt = no result given. The call rests on the fitted dose curve; in most records, active means well fitted curve in the direction sought with a large enough effect; inconclusive means small, poorly fitted or top-dose-only effect, or another doubt; inactive means no such curve, though single readings can be large; an effect the other way counts as inactive or inconclusive. Potency means the concentration at half of the fitted maximal effect.

SMILES	FUS suppressor	aSyn yeast inh	TDP-43 yeast inh	Abeta rescue
Nc1cc(Cl)ccc1CN1C(=O)c2ccccc2C1=O	i	-19%	19%	i
CCOC(=O)c1cnc(Nc2ccccc2)nc1C(F)(F)F	i	0%	18µM*	i
CCOc1ccc(C(=O)CC(NCc2cccs2)C(=O)O)cc1 (stereo not given)	i	11µM*	-16%	i
N#Cc1c(-n2ncnc2-c2ccccc2Cl)sc2c1CCCCC2	i	nt	23%	i
COC(=O)c1cc(C(=O)c2cccc(Cl)c2Cl)cn1C	i	13%	18µM*	i
O=C(Cc1ccc(Cl)cc1Cl)OCC(=O)c1ccc[nH]1	i	14%	18µM*	i
COC(=O)C1CN(Cc2cn(Cc3ccc(OC)cc3)nn2)CCS(=O)(=O)N1Cc1ccc(F)cc1 (stereo not given)	i	nt	nt	nt
Nc1cccc2nsnc12	i	-3%	-29%	i
O=C(CNS(=O)(=O)c1ccc(Br)s1)N1CCN(c2ccccn2)CC1	i	nt	nt	nt
COC(=O)c1cn(-c2ccc3c(c2)[C@@]2(CC(=O)N(C)C2c2ccccc2)C(=O)N3CC(C)C)nn1 (stereo not given in full)	i	nt	nt	nt
Cc1cccc(NC(=S)NNC(=O)c2ccco2)c1	i	-30%	-12%	i
COc1ccccc1Oc1ncnc2sccc12	i	-5%	?	i
CCOc1cc(/C=N/NC(=O)CN2CCCCC2)ccc1OCc1cccc(Cl)c1	nt	0%	13µM*	i
O=C(CSc1nnc(-c2cccnc2)n1C1CCCCC1)N1CCCC1	i	nt	nt	nt
Cc1coc2cc3oc(=O)c(CC(=O)N4CCCCC4)c(C)c3cc12	i	nt	10%	i
C[C@H](CO)N1C[C@H](C)[C@@H](CN(C)S(=O)(=O)c2cccs2)Oc2ccc(NC(=O)Nc3ccc(C(F)(F)F)cc3)cc2C1=O	i	1%	4%	i
COc1ccccc1N1CCN(C(=O)c2ccc3c(c2)nc(C)n3-c2cc(OC)c(OC)c(OC)c2)CC1	i	nt	nt	nt
CC(=O)CCc1ccc(Oc2nc(-c3cccnc3)nc3ccccc23)cc1	i	9%	14µM*	i
NNc1nc(-c2ccccc2)nc(-c2ccccc2)c1Br	i	-3%	22µM*	i
O=C(NC(=S)NCc1ccc(F)cc1)c1ccccc1	nt	-5%	22µM*	i
OC(c1ccc(F)c(F)c1)c1nc(-c2csc3ccccc23)cs1 (stereo not given)	i	-59%	16µM*	i
C[C@@H]1COc2cc(Br)ccc2S(=O)(=O)N1Cc1cn(CC2CCCCC2)nn1	i	nt	nt	nt
CC1(C)Cc2cccc(C(=O)Nc3ccc(Cl)cc3)c2O1	i	-18%	18µM*	i
COc1ccc(/C=C/C(=O)N2CCCc3ccccc32)cc1	nt	-1%	20µM*	i
COC(=O)[C@]12C[C@H](CC(=O)N3CCCC3)C(=O)N(Cc3ccco3)C1=C[C@H](COCc1ccccc1)O[C@@H]2C	i	nt	nt	nt
SMILES	FUS suppressor	aSyn yeast inh	TDP-43 yeast inh	Abeta rescue
Cc1cc(Cl)c2oc(C(=O)N3CCN(C(=O)c4ccco4)CC3)c(C)c2c1	?	7%	22µM*	i
CCS(=O)(=O)c1ncc(Cl)c(C(=O)N2CCN(c3cccc(Cl)c3)CC2)n1	i	nt	13µM*	i
CC1CCN(c2ccc(C(=O)O)cc2NS(=O)(=O)c2ccccc2)CC1	i	nt	nt	nt
O=C(CSc1ccccc1)NC1CCCCN(Cc2cccc(Cl)c2)C1=O (stereo not given)	i	nt	nt	nt
Cc1cc(Nc2cccc(Cl)c2)nc2ccc(NC(=O)c3ccc(F)cc3Cl)cc12	?	nt	20µM*	i
Cc1nc(N2CCCC2)ncc1C(=O)NCc1cccc(Cl)c1	i	nt	14µM*	i
COC(=O)c1cccc(CN2C(=O)SC(Nc3ccc(C)cc3)C2=O)c1 (stereo not given)	i	13%	22%	?
